Test results as given in PubChem BioAssay AID1159580 (chemical genetic matrix, 2015).
The whole screen tested about 5,500 compounds, of which about 2,000 (36%) were called active. Another 18% or so got no clear call; they are omitted. Cut-off read from the data, not from the text of the source: active = normalized growth mostly below about 0.91 (no sharp cut-off); inconclusive = no clear call, values can overlap the other calls; inactive = mostly above about 0.92. The list shows a part of the results.

Assay: chemical genetic growth profiling, strain panel (AID 1159580);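 note: tested at 20 µM; growth read once vehicle control cultures reached saturation at 30 °C; 1 = growth at the plate median or of vehicle wells; lower values mean less growth of the strain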
Details: growth OD

Measured: normalized growth

CC1=NCCc2c1[nH]c1cc(O)ccc21
inactive: S. cerevisiae deletion strains, locus YJR075W, strain HOC1, hits give low values 0.988 | S. cerevisiae deletion strains, locus YKL009W, strain mrt4, hits give low values 0.951 | S. cerevisiae deletion strains, locus YKL068W, hits give low values 0.993 | S. cerevisiae deletion strains, locus YKL085W, strain MDH1 (second series), hits give low values 0.988 | S. cerevisiae deletion strains, locus YKL085W, strain MDH1, hits give low values 0.988 | S. cerevisiae deletion strains, locus YKL160W, strain elf1, hits give low values 0.955 | S. cerevisiae deletion strains, locus YKL190W, strain CNB1, hits give low values 0.999 | S. cerevisiae deletion strains, locus YKR001C, strain vps1, hits give low values 0.993 | S. cerevisiae deletion strains, locus YKR026C, strain gcn3, hits give low values 0.989 | S. cerevisiae deletion strains, locus YKR091W, strain srl3, hits give low values 0.988 | S. cerevisiae deletion strains, locus YLL001W, strain dnm1, hits give low values 0.984 | S. cerevisiae deletion strains, locus YLL026W, hits give low values 0.992 | S. cerevisiae deletion strains, locus YLL041C, strain sdh2, hits give low values 0.97 | S. cerevisiae deletion strains, locus YLR027C, strain aat2, hits give low values 0.985 | S. cerevisiae deletion strains, locus YLR039C, strain RIC1, hits give low values 0.993 | S. cerevisiae deletion strains, locus YLR058C, strain SHM2, hits give low values 0.971 | S. cerevisiae deletion strains, locus YLR102C, strain apc9, hits give low values 0.993 | S. cerevisiae deletion strains, locus YLR113W, strain HOG1, hits give low values 1 | S. cerevisiae deletion strains, locus YLR221C, strain rsa3, hits give low values 1.03 | S. cerevisiae deletion strains, locus YLR258W, strain gsy2, hits give low values 0.967 | S. cerevisiae deletion strains, locus YLR262C, strain YPT6 (second series), hits give low values 0.989 | S. cerevisiae deletion strains, locus YLR262C, strain YPT6, hits give low values 0.95 | S. cerevisiae deletion strains, locus YLR268W, strain sec22, hits give low values 1.05 | S. cerevisiae deletion strains, locus YLR320W, strain mms22, hits give low values 1.03 | S. cerevisiae deletion strains, locus YLR330W, strain CHS5, hits give low values 0.996 | S. cerevisiae deletion strains, locus YLR342W, strain FKS1 (second series), hits give low values 0.996 | S. cerevisiae deletion strains, locus YLR342W, strain FKS1, hits give low values 0.992 | S. cerevisiae deletion strains, locus YLR357W, strain rsc2, hits give low values 0.973 | S. cerevisiae deletion strains, locus YLR370C, strain arc18, hits give low values 0.973 | S. cerevisiae deletion strains, locus YLR371W, strain rom2, hits give low values 0.978 | S. cerevisiae deletion strains, locus YLR384C, strain iki3, hits give low values 0.994 | S. cerevisiae deletion strains, locus YLR418C, strain cdc73, hits give low values 0.995 | S. cerevisiae deletion strains, locus YML016C, strain PPZ1, hits give low values 0.997 | S. cerevisiae deletion strains, locus YML032C, strain rad52, hits give low values 0.995 | S. cerevisiae deletion strains, locus YML120C, strain ndi1, hits give low values 0.962 | S. cerevisiae deletion strains, locus YML124C, strain tub3, hits give low values 0.988 | S. cerevisiae deletion strains, locus YMR058W, strain fet3, hits give low values 0.994 | S. cerevisiae deletion strains, locus YMR078C, strain ctf18, hits give low values 0.979 | S. cerevisiae deletion strains, locus YMR125W, strain sto1, hits give low values 0.928 | S. cerevisiae deletion strains, locus YMR129W, hits give low values 0.986 | S. cerevisiae deletion strains, locus YMR205C, strain PFK2, hits give low values 0.95 | S. cerevisiae deletion strains, locus YMR223W, strain ubp8, hits give low values 0.961 | S. cerevisiae deletion strains, locus YMR231W, strain pep5, hits give low values 0.991 | S. cerevisiae deletion strains, locus YMR263W, strain SAP30, hits give low values 0.99 | S. cerevisiae deletion strains, locus YMR307W, strain GAS1, hits give low values 0.987 | S. cerevisiae deletion strains, locus YNL067W, strain RPL9B, hits give low values 1.02 | S. cerevisiae deletion strains, locus YNL071W, strain lat1, hits give low values 0.981 | S. cerevisiae deletion strains, locus YNL128W, strain TEP1, hits give low values 0.97 | S. cerevisiae deletion strains, locus YNL153C, strain GIM3, hits give low values 1 | S. cerevisiae deletion strains, locus YNL183C, strain NPR1, hits give low values 0.928 | S. cerevisiae deletion strains, locus YNL209W, strain ssb2, hits give low values 0.988 | S. cerevisiae deletion strains, locus YNL233W, strain BNI4, hits give low values 1 | S. cerevisiae deletion strains, locus YNL248C, strain rpa49, hits give low values 0.926 | S. cerevisiae deletion strains, locus YNL250W, strain rad50, hits give low values 0.981 | S. cerevisiae deletion strains, locus YNL271C, strain bni1, hits give low values 1 | S. cerevisiae deletion strains, locus YNL298W, strain CLA4, hits give low values 0.985 | S. cerevisiae deletion strains, locus YNL307C, strain MCK1, hits give low values 0.988 | S. cerevisiae deletion strains, locus YNL322C, strain KRE1 (second series), hits give low values 0.981 | S. cerevisiae deletion strains, locus YNL322C, strain KRE1, hits give low values 0.992 | S. cerevisiae deletion strains, locus YNR049C, strain mso1, hits give low values 0.97 | S. cerevisiae deletion strains, locus YNR052C, strain pop2, hits give low values 0.995 | S. cerevisiae deletion strains, locus YOL006C, strain TOP1, hits give low values 1.04 | S. cerevisiae deletion strains, locus YOL012C, strain htz1 1.3 | S. cerevisiae deletion strains, locus YOL147C, strain pex11, hits give low values 0.998 | S. cerevisiae deletion strains, locus YOR001W, strain rrp6, hits give low values 1.01 | S. cerevisiae deletion strains, locus YOR061W, strain CKA2, hits give low values 0.978 | S. cerevisiae deletion strains, locus YOR069W, strain VPS5, hits give low values 0.973 | S. cerevisiae deletion strains, locus YOR070C, strain gyp1, hits give low values 1.01 | S. cerevisiae deletion strains, locus YOR080W, strain dia2, hits give low values 1.01 | S. cerevisiae deletion strains, locus YOR083W, strain WHI5, hits give low values 0.954 | S. cerevisiae deletion strains, locus YOR106W, strain vam3, hits give low values 0.93 | S. cerevisiae deletion strains, locus YOR136W, strain idh2, hits give low values 0.985 | S. cerevisiae deletion strains, locus YOR144C, strain elg1, hits give low values 0.994 | S. cerevisiae deletion strains, locus YOR184W, strain ser1, hits give low values 0.969 | S. cerevisiae deletion strains, locus YOR231W, strain MKK1, hits give low values 0.985 | S. cerevisiae deletion strains, locus YOR265W, strain rbl2, hits give low values 0.976 | S. cerevisiae deletion strains, locus YOR270C, strain vph1, hits give low values 1.02 | S. cerevisiae deletion strains, locus YOR290C, strain snf2, hits give low values 0.911 | S. cerevisiae deletion strains, locus YOR316C, strain cot1, hits give low values 0.992 | S. cerevisiae deletion strains, locus YPL051W, strain arl3, hits give low values 1.01 | S. cerevisiae deletion strains, locus YPL055C, strain LGE1, hits give low values 0.956 | S. cerevisiae deletion strains, locus YPL078C, strain atp4, hits give low values 0.928 | S. cerevisiae deletion strains, locus YPL106C, strain sse1, hits give low values 0.943 | S. cerevisiae deletion strains, locus YPL240C, strain hsp82, hits give low values 0.992 | S. cerevisiae deletion strains, locus YPL241C, strain CIN2, hits give low values 0.996 | S. cerevisiae deletion strains, locus YPL256C, strain CLN2, hits give low values 0.991 | S. cerevisiae deletion strains, locus YPR119W, strain clb2, hits give low values 0.989 | S. cerevisiae deletion strains, locus YPR141C, strain kar3, hits give low values 0.981 | S. cerevisiae deletion strains, locus YPR163C, strain tif3, hits give low values 1 | S. cerevisiae deletion strains, locus YPR167C, strain met16, hits give low values 0.998 | S. cerevisiae deletion strains, strain wtn01, hits give low values 0.992 | S. cerevisiae strains, strain wild type, hits give low values 0.988
